Assay outcomes as filed in PubChem.
Only some compounds are listed: those with a hit (about 4.1% of all), similar ones and a draw of the others.
aSyn 5UTR inh = 5' untranslated region of α-synuclein, MLPCN primary screen; alpha-synuclein 5'UTR reporter, inhibitor activity; inhibition, % (tested at 7.5 µM); 300,000 compounds, 0.82% hits; AID 1813; in the data active = inhibition above about 60%; inconclusive = no clear call, values can overlap the other calls;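 note: H4 neuroglioblastoma cells stably carrying SNCA 5'UTR luciferase fusion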
CSC inhib = cancer stem cell inhibition; inhibition, % at 7.5 µM; 300,000 compounds, 1.1% hits; cancer stem cell-like cells viability, luminescence; AID 2717; in the data active = inhibition above about 75%; inconclusive = no clear call, values can overlap the other calls; tested in HMLE shEcad cells
A1 inh = inhibitors of the anti-apoptotic protein A1, read as caspase activation; MEF A1-2A-BIM cells, Caspase-Glo 3/7 luminescence, 3 h; percent of clofoctol response, vehicle zero; caspase activation, % (concentration not given with the values); 330,000 compounds, 0.066% hits;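 active = over half of replicate activation scores above 10%, or exactly half above 10 with the replicate mean above 10; inconclusive = replicate mean below 10 yet half the replicates above 10; inactive = over half of replicates below 10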
Mdm2 MdmX PPI = human Mdm2/MdmX binding inhibition; O15151+Q00987; SaOS-2 split-luciferase Mdm2/MdmX complementation, luminescence; inhibition, % at 8 µM; 330,000 compounds, 3% hits; AID 485346;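 active = inhibition of at least 50% at 8 µM in the primary screen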
Target sequence (O15151 whole entry, looked up): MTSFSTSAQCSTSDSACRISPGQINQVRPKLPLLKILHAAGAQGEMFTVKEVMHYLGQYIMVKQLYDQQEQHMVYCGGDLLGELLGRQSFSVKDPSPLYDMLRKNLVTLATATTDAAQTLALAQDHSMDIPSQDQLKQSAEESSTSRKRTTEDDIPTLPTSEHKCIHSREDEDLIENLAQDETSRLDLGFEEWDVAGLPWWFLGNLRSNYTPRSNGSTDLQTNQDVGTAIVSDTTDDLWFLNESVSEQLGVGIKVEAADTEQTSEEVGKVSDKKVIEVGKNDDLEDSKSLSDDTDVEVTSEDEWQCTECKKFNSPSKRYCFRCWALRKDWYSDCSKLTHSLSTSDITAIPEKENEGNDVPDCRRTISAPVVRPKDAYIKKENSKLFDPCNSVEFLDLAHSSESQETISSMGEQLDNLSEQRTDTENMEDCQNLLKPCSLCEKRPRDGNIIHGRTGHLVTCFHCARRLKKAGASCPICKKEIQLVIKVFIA
Target sequence (Q00987 whole entry, looked up): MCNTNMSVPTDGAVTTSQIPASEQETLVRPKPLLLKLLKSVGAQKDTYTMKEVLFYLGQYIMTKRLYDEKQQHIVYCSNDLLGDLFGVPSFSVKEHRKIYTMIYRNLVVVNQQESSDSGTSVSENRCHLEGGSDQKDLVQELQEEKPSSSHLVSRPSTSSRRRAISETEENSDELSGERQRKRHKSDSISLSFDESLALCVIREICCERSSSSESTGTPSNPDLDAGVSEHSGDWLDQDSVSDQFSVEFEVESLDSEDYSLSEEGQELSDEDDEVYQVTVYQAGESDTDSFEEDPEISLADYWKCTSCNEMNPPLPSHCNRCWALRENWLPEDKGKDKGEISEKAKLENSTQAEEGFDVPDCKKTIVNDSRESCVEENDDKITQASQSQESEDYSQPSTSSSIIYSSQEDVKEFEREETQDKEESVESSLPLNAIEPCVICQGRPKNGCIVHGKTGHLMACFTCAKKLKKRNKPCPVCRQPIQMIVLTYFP
Beta cell apopt = beta cell apoptosis inhibition | INS-1E cytokine-induced death, ATP luminescence, 48 h; percent of positive-control rescue, neutral wells zero | protection from apoptosis, % (no concentration beside the values) | 300,000 compounds, 0.8% hits | AID 435005;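 active = Every replicate reaches about 75%, or at least half do and their mean reaches it too, limit read from the data; inconclusive = At least half of replicates reach the limit but their mean does not; inactive = Under half of replicates reach the limit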;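 note: higher means more ATP so stronger rescue from cytokine killing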
Mdm2 MdmX conf = confirmation of human Mdm2/MdmX interaction inhibitors. 10,000 compounds, 55% hits. inhibition, % at 8 µM. Mdm2-MdmX binding, luminescent assay. shares compounds with Mdm2 MdmX PPI; in the data active = inhibition above about 40%
FLuc counter = full-length luciferase inhibition in Mdm2/MdmX counter-screen; shares compounds with Mdm2 MdmX PPI; 6,200 compounds, 77% hits; AID 504607; SaOS-2 full-length luciferase counterscreen, luminescence; inhibition, % at 8 µM;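 active = mean inhibition at 8 µM reaching about 37%, which flags the compound as non-specific, limit read from the data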;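 note: p53-null SaOS-2 cells with luciferase driven by a doxycycline-inducible promoter; compound on cells about two nights before reading with doxycycline added after day one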
Each line names hits and unclear results; the compound was inactive in the other large screens (follow-up assays come after a bar, where shown).

Cc1noc(C)c1CSc1nc2ccccc2c(=O)n1-c1ccccc1	Mdm2 MdmX PPI 67 | Mdm2 MdmX conf 63 | FLuc counter 67
COc1ccc(-c2cn[nH]c2-c2ccc(OCc3ccc(F)cc3)cc2O)cc1OC	none
O=C(Nc1cccc2c1CCCC2)c1ccc(Cl)c([N+](=O)[O-])c1	Mdm2 MdmX PPI 56 | Mdm2 MdmX conf inactive
COc1cccc(COc2ccc3c(C)cc(=O)oc3c2)c1	none
N#C/C(=C\c1ccc[nH]1)C(=O)Nc1ccccc1[N+](=O)[O-]	none
O=C(CCN1C(=O)[C@@H]2Cc3ccccc3CN2C1=O)N[C@@H](C(=O)O)c1ccccc1	none (no result: Beta cell apopt)
O=C(CCl)Nc1cn(-c2ccccc2)nc1-c1ccc(F)cc1	Mdm2 MdmX PPI 86 | Mdm2 MdmX conf 44 | FLuc counter inactive
COC(=O)C1=C(N)Oc2cc(C)n(CC3CCCO3)c(=O)c2C1c1ccccc1OC (centres undefined)	none
N#CC1(NC(=O)COc2cccnc2[N+](=O)[O-])CCCCC1	none (no result: aSyn 5UTR inh)
O=C(Nc1cc(S(=O)(=O)N2CCCCC2)ccc1Oc1ccccc1)C1=COCCO1	none
CC(C)(C)c1ccc(-c2nnc3sc(-c4ccccn4)nn23)cc1	Mdm2 MdmX PPI 66.2 | Mdm2 MdmX conf 64.7 | FLuc counter inactive
CSC1=NC(C)(C)C=C(/C=C/c2ccc(Cl)cc2)N1	Mdm2 MdmX PPI 53.7 | Mdm2 MdmX conf inactive
COc1cc(OC)cc(-c2oc(=O)c3cc(OC)c(OC)cc3c2/C=C/c2ccc(F)cc2)c1	none (no result: aSyn 5UTR inh)
CN(C)CCn1cnc2c(c1=N)C(c1ccccc1)c1ccc3ccccc3c1O2 (centres undefined)	aSyn 5UTR inh 90, Mdm2 MdmX PPI 98 | Mdm2 MdmX conf 71 | FLuc counter 40
Cc1cc(C)cc(NC(=O)Cn2nnc(C(=O)NCc3ccc4c(c3)OCO4)c2N)c1	Mdm2 MdmX PPI 55 | Mdm2 MdmX conf inactive | FLuc counter 55
CN(C(=O)COC(=O)c1cc(S(=O)(=O)N2CCCCC2)ccc1Cl)c1ccccc1	none (no result: aSyn 5UTR inh, CSC inhib)
O=C(NC1CCN(Cc2ccc(Cl)cc2)CC1)c1cn(-c2ccccc2)nc1-c1cccnc1	Mdm2 MdmX PPI 53.4 (no result: aSyn 5UTR inh) | Mdm2 MdmX conf inactive
O=C(COc1ccccc1Cl)NNC(=O)c1ccc2c(=O)n3c(nc2c1)CCC3	none (no result: aSyn 5UTR inh, CSC inhib)
CCCCCn1c(N2CCC(Cc3ccccc3)CC2)nc2c1c(=O)[nH]c(=O)n2C	CSC inhib 118, Mdm2 MdmX PPI 58 | Mdm2 MdmX conf inactive
Cn1c(N2CCN(C(c3ccccc3)c3ccccc3)CC2)nc2c1c(=O)[nH]c(=O)n2C	Mdm2 MdmX PPI 60 | Mdm2 MdmX conf 58 | FLuc counter 87
COc1ccc(C(=O)c2sc(Nc3ccccc3)nc2N)cc1	none (no result: CSC inhib, Beta cell apopt)
COc1ccc(/C=C2\CN(Cc3ccccc3)C/C(=C\c3ccc(OC)c(O)c3)C2=O)cc1O	aSyn 5UTR inh 106.7, CSC inhib 118.8, Mdm2 MdmX PPI 97.7, Beta cell apopt 103.8 | Mdm2 MdmX conf 100.2 | FLuc counter 51.2
CCOC(=O)c1ccc(N2C(=O)C(C)=C(C)C2=O)cc1	Mdm2 MdmX PPI 62 | Mdm2 MdmX conf inactive
Cc1ccc(C(=O)c2c(C)oc3c2C(=O)C(=O)c2ccccc2-3)cc1	Mdm2 MdmX PPI 97, Beta cell apopt 124 | Mdm2 MdmX conf 99 | FLuc counter 42
CCCC(NCC(O)COc1ccc(-c2ccccc2)cc1)c1ccccc1 (centres undefined)	aSyn 5UTR inh 83, Mdm2 MdmX PPI 100 (no result: CSC inhib) | Mdm2 MdmX conf 56 | FLuc counter 60
O=C(CN1CCN(S(=O)(=O)c2ccc(F)c(Cl)c2)CC1)N1CCNC1=O	none (no result: aSyn 5UTR inh, CSC inhib)
COC(=O)C1=C(C)N(Cc2ccccc2)C(=NCCc2c[nH]c3ccccc23)N[C@H]1c1cccc(C(F)(F)F)c1	Mdm2 MdmX PPI 100 (no result: aSyn 5UTR inh, CSC inhib) | Mdm2 MdmX conf 41 | FLuc counter 58
Cc1ccc(-c2ccc(/C=C(\C#N)C(=O)Nc3cc(C)nn3-c3ccccc3)o2)cc1	A1 inh 33, Mdm2 MdmX PPI 54 | Mdm2 MdmX conf inactive
COc1ccc(N(C(=O)Cc2cccs2)C(C(=O)NC2CCCC2)c2ccncc2)cc1 (centres undefined)	none
O=C(Nc1ccccc1-c1ccccc1)c1ccc(Cl)c([N+](=O)[O-])c1	none
COc1ccc(C(=O)O/N=C(\N)c2ccccc2)c(OC)c1	Mdm2 MdmX PPI 93 | Mdm2 MdmX conf 77 | FLuc counter 164
COc1cc(/C=C/C(=O)OCC(=O)Nc2cc(S(=O)(=O)N3CCCC3)ccc2Cl)cc(OC)c1OC	none (no result: aSyn 5UTR inh)
CC(NCCCOc1cccc2ccccc12)c1ccccc1 (centres undefined)	Mdm2 MdmX PPI 58.1 (no result: CSC inhib, Beta cell apopt) | Mdm2 MdmX conf inactive
Cc1ccc2nc(N(CCCN(C)C)C(=O)c3ccc(S(=O)(=O)N4CCOCC4)cc3)sc2c1	none
O=C(COC(=O)c1cc2ccccc2o1)NCc1ccco1	none (no result: aSyn 5UTR inh, CSC inhib, A1 inh, Beta cell apopt)
Cc1ccc(C(=O)/C=C/c2ccccc2[N+](=O)[O-])cc1	none
CC(NCC(O)COc1ccc(Br)cc1)c1ccccc1 (centres undefined)	none
COc1ccc(C)c(NC(=O)NCCc2cnc[nH]2)c1	none
COc1cccc(N2CCN(S(=O)(=O)c3cc4c(cc3C)N(C)CCO4)CC2)c1	none
Cc1cc(C)c2sc(N(CCCN(C)C)C(=O)c3ccc(S(=O)(=O)N4CCc5ccccc5C4)cc3)nc2c1	Mdm2 MdmX PPI 99 (no result: Beta cell apopt) | Mdm2 MdmX conf 99 | FLuc counter 42
COc1ccccc1C(NC(C)=O)c1cc(Cl)c2cccnc2c1O (centres undefined)	aSyn 5UTR inh 67, CSC inhib 101, Mdm2 MdmX PPI 67, Beta cell apopt 94 | Mdm2 MdmX conf 61 | FLuc counter inactive
O=C(O)CCCC(=O)N1N=C(c2ccccc2)CC1c1ccc2c(c1)OCO2 (centres undefined)	none
COc1cc(OC)nc(Oc2cc(/C=N/O)ccc2OC)n1	none
CCOC(=O)N1CCC(NC(=O)c2cc3cc4cc(OC)ccc4nc3o2)CC1	none
Cc1cc(Br)cc2c(C(=O)NCC3CCCO3)cc(-c3cccs3)nc12 (centres undefined)	Mdm2 MdmX PPI 56 | Mdm2 MdmX conf inactive
COC(=O)C1=C(C)N(CC2CC2)C(=NCCN2CCOCC2)N[C@H]1c1ccccc1	none
CC1CCN(C(=O)COC(=O)Cc2ccc(Br)cc2)CC1	none
O=C(Nc1ccc2c(c1)C(=O)N(c1ccccc1)C2=O)c1cccs1	Mdm2 MdmX PPI 50 | Mdm2 MdmX conf inactive
CC(OC(=O)c1nn(C)c(=O)c2ccccc12)C(=O)Nc1ccc(S(N)(=O)=O)cc1 (centres undefined)	none
N#CC1=C(N)Oc2cc(N)ccc2C1c1ccc(F)cc1 (centres undefined)	none
COc1ccc2cc1Oc1ccc(cc1)C[C@H]1c3cc(c(OC)cc3CCN1C)Oc1c(OC)c(OC)cc3c1[C@@H](C2)N(C)CC3	Mdm2 MdmX PPI 100.3 (no result: aSyn 5UTR inh) | Mdm2 MdmX conf 90.4 | FLuc counter 59.6
